Dicer inh: blocks human Dicer maturation of pre-miR-21; AID 1347074; z-score at 25 µM; Q9UPY3; cat-ELCCA pre-miR-21 Dicer processing, chemiluminescence; hits give high values; actives 6% (n = 47,000); in the data active means z-score above about 3, passing the limit was not always enough;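 further: plate controls were vehicle for no effect and no enzyme for full effect; higher signal means more uncleaved substrate so more Dicer inhibition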
Active calls of the source: *. The full list was thinned out, with hits kept by preference.

SMILES	Dicer inh
COc1ccccc1N1C(=O)C2C3C=CC(CC3)C2C1=O (stereo unspecified)	0.02
Cc1ccc(-c2nc3ccccc3o2)cc1N	-0.44
O=c1/c(=C/c2ccc(F)cc2)sc2nc3ccccc3n12	1.01
CCOC(=O)c1sc2nc(C)cc(C)c2c1NC(=O)Nc1cccc(Cl)c1	0.39
COc1cc(CN2CCN(Cc3cccc4ccccc34)CC2)cc(OC)c1	3.66*
CCn1nc(-c2ccncc2)nc2c(=O)n(C)c(=O)nc1-2	-6.36
O=S(=O)(c1ccc(Cl)cc1)N1CCSCC1	0.73
CCOc1ccc(S(=O)(=O)Nc2cc(Cl)c3oc4c(c3c2)C(=O)CCC4)cc1	1.24
O/N=C/c1c(-c2ccccc2Cl)[nH]c2ccccc12	1.66
Cc1cccc(C)c1Nc1nc2c(C)cc(C)c(C)c2s1	4.2*
Cc1c(C)c(C)c(C(=O)c2ccc(Cl)cc2)c(C)c1C	0.14
N#CC(Nc1cc(C(F)(F)F)cc(C(F)(F)F)c1)c1ccccc1 (stereo unspecified)	1.09
Cn1c(=O)c2c(ncn2CC(=O)Nc2nncs2)n(C)c1=O	8.17
Cn1cc(Br)c(-c2cccc(NS(=O)(=O)c3ccc(Cl)cc3)c2)n1	0.02
O=C(O)c1ccc2nc(-c3ccc(O)cc3)sc2c1	4.49*
Cc1cc2nc(NC3=NCN(CCCN4CCOCC4)CN3)nc(C)c2cc1C	1.8
COc1ccc(C)cc1S(=O)(=O)n1ccnc1	-2.53
CCOC(=O)c1c(NC(=O)c2ccco2)sc2c1CCC(C(C)(C)C)C2 (stereo unspecified)	0.15
CN1c2ccsc2C(=O)/C(=C\Nc2ccccc2Cl)S1(=O)=O	-0.04
Cc1ccc(C2Nn3c(nnc3-c3ccccc3)SC2C(=O)N2CCOCC2)cc1 (stereo unspecified)	-0.66
Cc1ccc(C(NC(=O)C(C)C)c2cc(Cl)c3cccnc3c2O)cc1 (stereo unspecified)	1.66
CCn1c(SCC(=O)c2c(C)[nH]c3ccccc23)nnc1-c1ccco1	2.6
COC(=O)c1cnc(NNC(=O)c2ccc(F)cc2)nc1C(F)(F)F	0.47
CC(=O)Nc1nc2ccc(NC(=O)c3sc4ccccc4c3Cl)cc2s1	0.3
O=C(Oc1ccc2c(c1)oc(=O)c1ccccc12)c1cccs1	0.16
SMILES	Dicer inh
CCOC(=O)C(C)Oc1ccc2c(=O)c(Oc3cccc(C)c3)coc2c1 (stereo unspecified)	-0.43
CCc1ccc(CN2CCN(Cc3cccnc3)CC2)cc1	3.06*
CC1CCN(c2ccc([N+](=O)[O-])c(Oc3nc4c(Cl)cc(Cl)cc4s3)c2)CC1	-0.72
O=c1[nH]cnc2c1nnn2Cc1ccccc1Cl	-1.47
COc1ccc(Oc2coc3cc(OC(=O)c4ccc(OC)cc4)ccc3c2=O)cc1	-10.2
O=S(=O)(/C=C/c1ccccc1)c1ccc(F)c(Cl)c1	-0.86
CCOC(=O)n1c(=O)oc2cc(S(=O)(=O)Nc3ccc(C)cc3)ccc21	1.14
COc1ccc(-c2nc(S(=O)(=O)c3ccccc3)c(N3CCCCC3)o2)cc1OC	1.46
O=C1CC(c2ccccc2)c2cc(Cl)ccc2O1 (stereo unspecified)	2.06
O=C(Nc1ccccc1C(F)(F)F)N1CCCN(c2ncccc2C(F)(F)F)CC1	-0.45
COCCN1CN=C(NS(=O)(=O)c2ccc(C)cc2)NC1	0.48
CCCCCCSC1=C(C#N)C(c2ccccc2C)C(C(=O)OC)C(=O)N1 (stereo unspecified)	-2.45
N#C/C(=C\Nc1cc(C(F)(F)F)cc(C(F)(F)F)c1)C(=O)Nc1ccc(F)c(Cl)c1	-0.31
Cc1ccccc1C1=NC(C(F)(F)F)(C(F)(F)F)N=C(N2CCOCC2)O1	-0.79
COc1ccc(-c2cc(OC(=O)c3cccc(Br)c3)c3c(C)oc(C)c3c(=O)c2)cc1	2.69
Cc1ccc(-c2nnc3c4ccccc4c(C)nn23)cc1S(=O)(=O)N(C)C1CCCCC1	0.96
CCOC(=O)c1cc(N)n(-c2nc3cc(Cl)ccc3s2)n1	0.07
O=C1c2ccccc2C(=O)N1CN1CCSCC1	0.66
CSc1nc(NC(=O)NS(=O)(=O)c2ccccc2C(F)(F)F)nc(-c2ccncc2)n1	-0.49
CC1(C)CC(=O)C2(CNC3=C(C2)C(=O)CC(C)(C)C3)C(=O)C1	0.01
COc1ccc(C2Nc3ccc(C)cc3-c3cc(C)nn32)cc1 (stereo unspecified)	-1.01
CC(=NCCc1ccc(Cl)cc1)c1ccccc1O	5.19*
Cc1ccc(C(=O)/C=C/C=C/C=C/N(C)C)cc1	4.51*
NC(=O)C1CCN(c2ncc(Cl)cc2C(F)(F)F)CC1	-1.28
Clc1ccc(Nc2nc3ccccc3nc2-c2ccccc2)cc1	-0.29
SMILES	Dicer inh
CCO/C=C1/SC(=S)N(c2cc(OC)cc(C(F)(F)F)c2)C1=O	-2.21
COC(=O)c1scc2c(OC)cc(C(F)(F)F)nc12	0.71
CC(=N/NCCC#N)/C(=N\OC(=O)c1ccc([N+](=O)[O-])cc1)C(=O)Nc1ccccc1	-1.61
CCOC(=O)c1oc2ccccc2c1CSc1ccccn1	-0.38
CC(C)n1cc(/C(N)=N/OC(=O)c2ccccc2Cl)c(=O)n(Cc2ccccc2)c1=O	0.85
O=C1OC(c2ccc(Cl)cc2)=N/C1=C/c1cccc([N+](=O)[O-])c1	3.63*
COc1ccc(N2CCCn3c2nc2c3c(=O)n(CC(=O)O)c(=O)n2C)cc1	0.11
O=C(CSc1nc2ccccc2nc1N1CCCC1)N1CCCC1	0
COc1ccc(/C=C2\CN(C)C/C(=C\c3ccc(OC)cc3)C2=O)cc1	-0.55
CCCCn1c(SCC(=O)OC)nc2sc3c(c2c1=O)CCC3	4.28*
O=C(CSc1nc2ccccc2nc1N1CCOCC1)N1CCN(c2cccc(Cl)c2)CC1	3.55*
CC1=C(C#N)C(c2cn[nH]c2-c2cccs2)C2=C(CCCC2=O)N1 (stereo unspecified)	-0.45
CCOC(=O)CSc1nc(-c2ccc(F)cc2)cc(C(F)(F)F)c1C#N	3.19*
CCc1c(O)nc(SCC(=O)N2CCc3ccccc32)n(-c2ccccc2)c1=O	-1
Cc1cc(C)nc(SCC2=NN(c3nc(C)cc(C)n3)C(=O)C2)n1	4.05*
CCc1ccc(S(=O)(=O)Nc2ccc(-c3cn4cccc(C)c4n3)cc2)cc1	7.21*
CCOC(=O)NC(=S)Nc1cccc(C)n1	0.6
CCOC(=O)c1sc(=S)n(-c2cc(C)ccc2C)c1N	5.18*
CCOC(=O)C(NC(=O)c1ccccc1Cl)(Nc1ccc(C)cn1)C(F)(F)F (stereo unspecified)	3.04*
Cc1ccc(S(=O)(=O)Nc2cc(S(=O)(=O)c3ccc(C)cc3)c(O)c3cccnc23)cc1	-0.59
CC(C)N(Cc1ccccc1)C(=O)c1ccc(F)cc1F	-0.51
Cc1ccc(CNC(=O)Nc2ccc(OCc3ccccc3)cc2)n1C	0.25
COc1ccc(CC2(O)CCC3(CC2)OCCO3)cc1	0.53
CC1CCN(c2oc(-c3cccs3)nc2S(=O)(=O)c2ccccc2)CC1	0.05
CCCCOC(=O)Nc1nc2ccc(C)cc2s1	2.34
Cc1ccc(S(=O)(=O)CC(O)COc2ccc(Br)cc2)cc1 (stereo unspecified)	-0.77
CCOC(=O)c1c(C)oc(-c2ccc(Cl)cc2)c1S(=O)(=O)Nc1ccccc1	-0.14
O=C(O)c1c(-c2ccccc2)c2oc3ccccc3c2[nH]c1=O	4.37*
